Screens as filed in PubChem BioAssay.
Rows were chosen to be rich in hits. Some 19% of all compounds tested hit in one or more screens of this group.
DT40 TDP1 no CPT: qHTS for Inhibitors of human tyrosyl-DNA phosphodiesterase 1 (TDP1): qHTS in cells in absence of CPT. hit rate 15% among 420,000. Potency, µM (top dose mostly 46.2 µM), inactives show top-dose activity change, negative = growth inhibition, hits mostly inhibitors. DT40 Tdp1-/- hTDP1 cells, no CPT, ATP luminescence, 48 h; further: potency means the concentration at half of the fitted maximal effect; nearly all actives have a fitted effect of over 55% in size
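Growth kinetics read by CellTiter-Glo luminescence after ≥48 hr at 37 °C. Cells: DT40 Tdp1-/- stably carrying human TDP1, 400 per well, compound exposure in the absence of CPT (DMSO vehicle).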
TDP1 cell CPT: growth inhibition of DT40 Tdp1-/-;hTDP1 cells with camptothecin (screen for TDP1 inhibitors). Potency, µM (doses to about 46.2 µM), for the others: at the highest dose activity change, negative = growth inhibition, most hits filed as inhibitors. chicken DT40 Tdp1-/-;hTDP1 cells + 20 nM CPT, ATP luminescence, 48 h. hit rate 12% among 420,000; further: potency means the concentration at half of the fitted maximal effect; nearly all actives have a fitted effect of over 55% in size
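Chicken DT40 Tdp1-/- cells complemented with human TDP1, 400 cells/well, exposed to compounds plus 20 nM camptothecin for at least 48 h at 37 C; viability read as ATP content by CellTiter-Glo luminescence.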
ELG1 DNA repair: blocks ELG1-dependent DNA repair in HEK293T cells; HEK293T ELG1-luciferase reporter, luminescence, 16 h; DNA damage induced by 5-fluorouridine; Potency, µM (highest dose often 46.1 µM), for inactives: at the top dose activity change, negative = inhibition, most hits filed as inhibitors; hit rate 2.3% among 330,000; further: potency means the concentration at half of the fitted maximal effect; nearly all actives have a fitted effect of over 55% in size
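Luminescence from the luciferase reporter, measured 30 min after ONE-Glo reagent at room temperature, was the read-out. Beforehand, 2,000 cells per well were exposed for 16 hr at 37 °C to 5-fluorouridine together with compound or vehicle.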
HT1080NT lethal: kills 2HG-producing HT-1080-NT fibrosarcoma cells | HT-1080-NT fibrosarcoma viability, CellTiter-Glo ATP luminescence, 48 h | Potency, µM (titrated, usually from 46.1 µM), for inactives: at the highest dose activity, negative = less viability, most hits filed as cytotoxic | hit rate 1.6% among 360,000 | AID 686970;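 further: NT is the 2HG producing partner of a matched IDH1 knockdown line; potency means the concentration at half of the fitted maximal effect; 0% = DMSO-treated cells and -100% = media-only wells without cells; nearly all actives have a fitted effect of over 55% in size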
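HT-1080-NT fibrosarcoma cells (2HG-overproducing), 750 cells/well in RPMI with 5% FBS, dosed after 2 h and incubated 48 h at 37C. CellTiter-Glo luminescence normalized to DMSO and no-cell wells; concentration-response curves fitted and classed.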
IL1B secr inh: blocks inflammasome-driven IL-1 beta release; activity change, % at 57.5 µM; THP-1 LPS/ATP IL-1B secretion, AlphaLISA, 16 h; hits give low values; hit rate 4.7% among 360,000; in the data active means activity change below about -50%; inconclusive means mostly about -30% to -49%
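Secreted IL-1B measured by AlphaLISA bead assay after 16 h compound exposure of THP-1 cells; compounds (final up to 57.5 uM) added 1 h before LPS (250 ng/mL) and ATP (1.25 mM) stimulation; lower signal means less secretion.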
HT1080 IDH1KD tx: kills HT-1080 cells with IDH1 knockdown; hit rate 2% among 360,000; HT-1080 IDH1 knockdown viability, ATP luminescence, 48 h; AID 686971; Potency, µM (titrated, usually from 46.1 µM), inactives show at the highest dose activity, negative = toxicity, most hits filed as cytotoxic;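 further: potency means the concentration at half of the fitted maximal effect; 0% = DMSO wells and -100% = cell-free medium wells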
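Luminescent ATP read-out (CellTiter-Glo, 10 min at room temperature) after 48 h compound exposure at 37 °C gave viability of IDH1-knockdown HT-1080 cells. Activity was normalised to DMSO and cell-free wells, then fitted as concentration-response curves.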
Starred values were filed as active, the others as inactive; [ ] = another dose, or the depositor's remark. Unless noted, the call rests on the fitted dose curve; in most records, active means well fitted curve in the direction sought with a large enough effect; inconclusive means small, poorly fitted or top-dose-only effect, or another doubt; inactive means no such curve, though single readings can be large; an effect the other way counts as inactive or inconclusive. Unless noted, on the % scale 0 is the no-effect control and ±100 the full control effect.

Cc1nc(-c2ccc(Cl)cc2)oc1COC(C)(C)C(=O)O was read as DT40 TDP1 no CPT -12% and TDP1 cell CPT -3%.
Screening O=C(ONC(=O)C1C2C=CC(C2)C1C(=O)NOC(=O)c1ccccc1)c1ccccc1 (centres undefined) returned DT40 TDP1 no CPT 2.9µM*, TDP1 cell CPT 3.3µM*, HT1080NT lethal -16%, IL1B secr inh -16 and HT1080 IDH1KD tx inconclusive.
O=C(NC1CCCCC1)c1ccc(Cn2c(SCc3cccc(F)c3)nc3cccnc32)cc1 was read as DT40 TDP1 no CPT 21µM* and TDP1 cell CPT 21µM*.
For COc1ccc(/C=C2\Sc3ccc(C(=O)NCC4CCCO4)cc3N(C)C2=O)cc1 (centres undefined) the results were DT40 TDP1 no CPT -18%, TDP1 cell CPT inconclusive, ELG1 DNA repair -10%, HT1080NT lethal inconclusive, IL1B secr inh 7 and HT1080 IDH1KD tx -7%.
Screening O=[N+]([O-])c1ccc2cccnc2c1 returned DT40 TDP1 no CPT -12%, TDP1 cell CPT 5%, HT1080NT lethal 5%, IL1B secr inh 17 and HT1080 IDH1KD tx 3%.
Screening COc1cc2ncc(C(=O)c3ccccc3)c(N3CCN(Cc4ccccc4)CC3)c2cc1OC returned DT40 TDP1 no CPT 18µM*, TDP1 cell CPT inconclusive, ELG1 DNA repair inconclusive, HT1080NT lethal inconclusive, IL1B secr inh -77* and HT1080 IDH1KD tx -30%.
OCCNc1nc2ccccc2n1CCN1CCCCC1 was read as DT40 TDP1 no CPT 2%, TDP1 cell CPT -13%, ELG1 DNA repair -3%, HT1080NT lethal 3%, IL1B secr inh -7 and HT1080 IDH1KD tx 21%.
`Clc1ccc(-c2nc(NCCN3CCOCC3)c3ccccc3n2)cc1` gave DT40 TDP1 no CPT inconclusive, TDP1 cell CPT inconclusive, ELG1 DNA repair -24%, HT1080NT lethal inconclusive, IL1B secr inh -61* and HT1080 IDH1KD tx inconclusive.
`Cc1ccccc1C(=O)N1CCN(c2ccc(NC(=S)NC(=O)c3cccs3)cc2)CC1` gave DT40 TDP1 no CPT 23µM*, TDP1 cell CPT 23µM*, ELG1 DNA repair 21µM*, HT1080NT lethal inconclusive, IL1B secr inh inconclusive and HT1080 IDH1KD tx -10%.
Screening CCOc1ccc(-n2nc3ccc(NC(=O)c4ccc5c(c4)OCCO5)cc3n2)cc1 returned DT40 TDP1 no CPT 5.8µM*, TDP1 cell CPT 3.3µM*, ELG1 DNA repair inconclusive, HT1080NT lethal 6%, IL1B secr inh -6 and HT1080 IDH1KD tx 20%.
For O=C(Nc1ccc2c(c1)OCCO2)c1ccc(Br)c(S(=O)(=O)N2CCOCC2)c1 the results were DT40 TDP1 no CPT inconclusive, TDP1 cell CPT inconclusive, ELG1 DNA repair inconclusive, HT1080NT lethal -1%, IL1B secr inh -7 and HT1080 IDH1KD tx -23%.
Cc1cccc(Nc2ncnc3ccc(Br)cc23)c1 was read as DT40 TDP1 no CPT inconclusive, TDP1 cell CPT inconclusive, ELG1 DNA repair inconclusive, HT1080NT lethal -12%, IL1B secr inh -51* and HT1080 IDH1KD tx -20%.
Screening COCCNC(=O)C1(C)CCCN(Cc2ccccc2N(C)C)C1 (centres undefined) returned DT40 TDP1 no CPT -4%, TDP1 cell CPT -14%, HT1080NT lethal 21%, IL1B secr inh 12 and HT1080 IDH1KD tx 8%.
`Cc1ccc(NC(=O)C2CCCN(c3ncnc4c3nc3n4CCCCC3)C2)cc1F` (centres undefined) gave DT40 TDP1 no CPT 23µM* and TDP1 cell CPT 18µM*.
For O=C(Nc1ccc(F)cc1)c1ccc(CN2CC(=O)N3CCCCC3C2=O)cc1 (centres undefined) the results were DT40 TDP1 no CPT -24% and TDP1 cell CPT -3%.
For CCN1C(=O)C2(C(C#N)=C(N)Oc3c2c(C)nn3-c2ccccc2)c2ccccc21 (centres undefined) the results were DT40 TDP1 no CPT 16µM*, TDP1 cell CPT 18µM*, ELG1 DNA repair 3%, HT1080NT lethal -3%, IL1B secr inh 7 and HT1080 IDH1KD tx inconclusive.
For NC(=O)c1cc([N+](=O)[O-])c(Cl)cc1NCc1cccnc1 the results were DT40 TDP1 no CPT inconclusive, TDP1 cell CPT inconclusive, ELG1 DNA repair inconclusive, HT1080NT lethal 4%, IL1B secr inh -77* and HT1080 IDH1KD tx -6%.
Screening CCc1ccc(NC(=O)N(Cc2c[nH]c3ccccc23)C2CCCCC2)cc1 returned DT40 TDP1 no CPT 6.5µM* and TDP1 cell CPT 7.3µM*.
`CC(C)Sc1ncc(Cl)c(C(=O)N(Cc2ccc(N(C)C)cc2)C2CCS(=O)(=O)C2)n1` (centres undefined) gave DT40 TDP1 no CPT inconclusive and TDP1 cell CPT 16µM*.
Screening COc1ccc(CCNC(=O)c2ccc(Cl)c(S(=O)(=O)N(C)c3ccccc3)c2)cc1 returned DT40 TDP1 no CPT 16µM*, TDP1 cell CPT 21µM*, ELG1 DNA repair 16µM*, HT1080NT lethal -11%, IL1B secr inh inconclusive and HT1080 IDH1KD tx -22%.
COc1ccccc1C(CCN(Cc1ccccc1)C(C)=O)c1ccco1 (centres undefined) was read as DT40 TDP1 no CPT 16µM*, TDP1 cell CPT inconclusive, ELG1 DNA repair inconclusive, HT1080NT lethal inconclusive, IL1B secr inh -17 and HT1080 IDH1KD tx inconclusive.
CC(C)Sc1cc(N2CCOCC2)nc(-c2ccc(Cl)cc2)n1 was read as DT40 TDP1 no CPT inconclusive, TDP1 cell CPT inconclusive, ELG1 DNA repair 1%, HT1080NT lethal -1%, IL1B secr inh -13 and HT1080 IDH1KD tx 8%.
For Cc1[nH]nc2c1C(c1ccsc1)C1=C(CC(C)(C)CC1=O)N2 (centres undefined) the results were DT40 TDP1 no CPT -18%, TDP1 cell CPT 4%, ELG1 DNA repair -11%, HT1080NT lethal 2%, IL1B secr inh 67 and HT1080 IDH1KD tx 4%.
